HADH2 inhib: inhibitors of human HADH2 dehydrogenase. Q99714. recombinant HADH2, NADH fluorescence, beta-hydroxybutyryl-CoA. Potency, µM (titrated, usually from 57.1 µM), without a hit: at the highest dose activity change, negative = inhibition, actives largely listed as inhibitors. hit rate 3.4% among 73,000. AID 886; also: potency is read from the fitted curve at half-maximal effect; % is scaled to controls: 0 for no effect and ±100 for the full control effect; nearly all actives have a fitted effect of over 60% in size
Target sequence (Q99714 whole entry, looked up, one chain of several): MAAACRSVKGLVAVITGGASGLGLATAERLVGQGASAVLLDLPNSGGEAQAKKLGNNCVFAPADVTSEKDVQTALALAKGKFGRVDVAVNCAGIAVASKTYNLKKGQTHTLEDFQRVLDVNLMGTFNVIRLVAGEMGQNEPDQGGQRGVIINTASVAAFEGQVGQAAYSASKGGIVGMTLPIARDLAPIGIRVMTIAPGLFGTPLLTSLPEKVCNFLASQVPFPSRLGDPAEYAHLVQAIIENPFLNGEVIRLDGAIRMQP
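Read-out: 360 nm excitation, 450 nm emission, kinetic over 4 min. Conditions: His-tagged human HADH2 20 nM, pH 9.0 Tris with Tween-20, 1 mM NAD+, 90 uM beta-hydroxybutyryl-CoA.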
4MU fluor: 4-MU region autofluorescence | compound autofluorescence, 340/450 nm, 4-MU equivalents; active compounds read high | max dye-equivalent concentration, M | hit rate 11% among 59,000; in the data active = max dye-equivalent concentration above about 10 nM; inconclusive = mostly about 1.1 nM to 9.6 nM
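Compounds in 100 mM Tris, pH 8.0, incubated 15 min at room temperature, then fluorescence read at 340 nm excitation/450 nm emission. Signal converted to 4-MU dye-equivalent concentration using an on-plate six-point 4-MU standard curve.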
AID923: qHTS Assay for Allosteric/Competitive Inhibitors of Caspase-1: Spectroscopic Profiling in AFC Spectral Region; compound fluorescence, AFC spectral region (405/520 nm); Potency, µM (doses to about 57.5 µM), inactives show top-dose fluorescence increase, most hits filed as activators; hit rate 1.1% among 75,000; AID 923, 2007; also: potency is read from the fitted curve at half-maximal effect; 0% is about no effect
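Compound autofluorescence profiled at 405 nm ex/520 nm em during kinetic caspase 1 run (50 nM enzyme, 5 uM Ac-WEHD-AFC, HEPES pH 7.5, 10 mM DTT). Titration up to 57 uM; baseline from regression intercept, normalized to AFC standard curve.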
HSD17B inhib: HSD17B dehydrogenase inhibition; hit rate 7.6% among 75,000; recombinant HSD17B10, NADH fluorescence kinetic; Q99714; Potency, µM (titrated, usually from 57.1 µM), for inactives: at the top dose activity change, negative = inhibition, actives largely listed as inhibitors;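 also: the protocol describes HADH2 (HSD17B10) and not the HSD17B4 of the title; potency is read from the fitted curve at half-maximal effect; % is scaled to controls: 0 for no effect and ±100 for the full control effect; nearly all actives have a fitted effect of over 70% in size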
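Activity followed as NADH fluorescence increase (ex 360, em 450 nm) every 30 seconds for 4 min, using final 90 uM beta-hydroxybutyryl CoA and 1 mM NAD+. Recombinant His-tagged enzyme, 20 nM, pH 9.0 Tris buffer, 15 min compound preincubation.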
A350 autofl: A350 region autofluorescence | AID 590 | hit rate 11% among 59,000 | Compound autofluorescence, 340/450 nm, Alexa 350 dye-equivalents; active compounds read high | max dye-equivalent concentration, M; in the data active = max dye-equivalent concentration above about 10 nM; inconclusive = mostly about 1.1 nM to 9.6 nM
* = called active by the depositor; i = inactive; ? = inconclusive; · = not tested or not shown; [ ] = another dose, or the depositor's remark. Only some compounds are listed: those with a hit (about 13% of all), similar ones and a draw of the others. Unless noted, calls follow the shape of the dose curve; as a rule, active = well fitted curve in the direction sought with a large enough effect; inconclusive = small, poorly fitted or top-dose-only effect, or another doubt; inactive = no such curve, though single readings can be large; an effect the other way counts as inactive or inconclusive.

SMILES	HADH2 inhib	4MU fluor	AID923	HSD17B inhib	A350 autofl
Cc1ccc2cc(C(c3nnnn3CC3CCCO3)N3CCCC4(CCCCC4)C3)c(=O)[nH]c2c1 (configuration not stated)	1%	i	8%	10%	i
COC(=O)c1[nH]c(C)c(/C(O)=C2\C(=O)C(=O)N(CCN(C)C)C2c2ccccc2OC)c1C (configuration not stated)	-9%	1e-07M*	6%	-3%	3.1e-08M*
COC(=O)c1ccc2c(c1)SC1=C(CCCC1=O)N2	-3%	i	-1%	?	i
CC1(C)c2ccccc2N2CC(=O)N(CC(N)=O)C21C (configuration not stated)	-16%	1.4e-06M*	-1%	0%	2e-06M*
CCC(=O)c1cc2c(C)cc(=O)oc2c(C)c1O	-6%	i	3%	66%	?
Cc1sc2nnn(CC(=O)N3CCN(C(=O)c4ccco4)CC3)c(=O)c2c1C	?	7e-08M*	9%	?	1e-07M*
O=C(Cn1ccc2ccccc2c1=O)NCCC(=O)Nc1cccnc1	5%	i	-1%	-12%	i
COc1ncnc2c1NC(=O)CS2	6%	i	-1%	4%	i
CCOC(=O)c1ccc(COC(=O)c2cc3ccccc3oc2=O)o1	-23%	1.8e-08M*	-1%	25µM*	2.2e-08M*
Cc1ccc(S(=O)(=O)N[C@H](CN)C(=O)O)cc1	13%[11.4 µM]	i	3%[11.5 µM]	6%[11.4 µM]	i
CC(C)Cn1c(-c2ccccc2F)n[nH]c1=S	-27%	i	0%	1%	i
CC[C@H](CC[C@H](C)[C@@H]1CC[C@@H]2[C@H]3CC=C4C[C@@H](O)CC[C@]4(C)[C@H]3CC[C@]21C)C(C)C	-3%[25.6 µM]	i	1%[25.7 µM]	0%[25.6 µM]	i
O=C(CSc1nc2ccccc2s1)NCCCN1CCOCC1	15%	2.2e-08M*	-1%	-10%	2.2e-08M*
O=C(O)CC(CC(=O)O)C(=O)O	1%[11.4 µM]	i	-1%[11.5 µM]	9%[11.4 µM]	i
CON(C)C(=O)c1nnc2c3ccccc3n(S(=O)(=O)c3ccc(C)cc3)c2n1	8%[11.4 µM]	·	-2%[11.5 µM]	-7%[11.4 µM]	·
COc1cccc(C2C(C)CCC3C(=O)N(C)C(C(C)C)C(=O)N32)c1 (configuration not stated)	11%[11.4 µM]	·	2%[11.5 µM]	2%[11.4 µM]	·
NC(=O)CN1C(=O)C(O)(CC(=O)c2ccccc2O)c2ccccc21 (configuration not stated)	-9%	·	2%	-1%	·
CC(C)C[C@@H](CC(=O)N[C@H](CC(=O)N[C@@H]1CCNC[C@H]1C(=O)N[C@H](CC(=O)N[C@@H](CCC(=O)O)CC(=O)O)Cc1ccccc1)C(C)C)NC(=O)[C@@H]1CCCC[C@H]1N	-11%	·	·	·	·
CC1(C)CC(=O)C=C(NCC2CCCO2)C1 (configuration not stated)	?	i	1%	4%	i
Cc1sc2nc(-c3ccco3)oc(=O)c2c1C	-21%	1.4e-07M*	3%	-29%	1.8e-07M*
O=C(CCNC(=O)Cn1ccc2ccccc2c1=O)NCCN1CCN(c2cccc(Cl)c2)CC1	5%	2.3e-08M*	0%	-8%	2.2e-08M*
C[C@]12C=CC(=O)C=C1CCC1C2C(=O)C[C@]2(C)C1CC[C@]2(O)C(=O)CO (some centres not stated)	·	·	-2%	13µM*	·
N[C@H](Cc1cc(I)c(Oc2ccc(O)c(I)c2)c(I)c1)C(=O)O	-26%[25.6 µM]	i	-1%[25.7 µM]	-24%[25.6 µM]	i
O=S(=O)(Nc1nc2ccccc2nc1NCc1ccco1)c1cccs1	-19%	3.4e-08M*	4%	-12%	4.5e-08M*
CCCNc1ncnc2c1cnn2-c1ccc(OC)cc1	·	i	·	·	i
SMILES	HADH2 inhib	4MU fluor	AID923	HSD17B inhib	A350 autofl
CCCCc1nc(NCC2CCCO2)c(C#N)c2c1COC(C)(C)C2 (configuration not stated)	·	6.8e-08M*	·	·	7.7e-08M*
CC(C)(C)C1CCc2onc(C(=O)Nc3ccc(F)cc3F)c2C1 (configuration not stated)	6%	i	-2%	1%	i
COc1ncnc2c1N[C@@](C)(O)c1c(F)c(F)c(F)c(F)c1S2	-3%	1.9e-07M*	4%	?	2.5e-07M*
CSCCC(NC(=O)C1CCC(C)CC1)C(=O)N1CCN(c2ccccn2)CC1 (configuration not stated)	22%	i	-1%	25µM*	i
CCN(C(=O)CN1CCN(c2ccc(OC)cc2)CC1)c1c(N)n(Cc2ccccc2)c(=O)[nH]c1=O	-2%	?	-1%	0%	1.3e-08M*
O=C(O)CCc1ccc(-c2ccc(Cl)cc2)n1Cc1ccco1	-24%	1.1e-08M*	-1%	25µM*	1.2e-08M*
CO[C@H]1COC(=O)[C@@H](Cc2ccccc2)NC(=O)[C@@H](C)COC(=O)C/C=C\[C@@H]1C	-9%[11.4 µM]	·	-1%[11.5 µM]	-1%[11.4 µM]	·
Cc1ccnc(NC(=O)c2cc(S(=O)(=O)N3CCCCC3)ccc2Cl)c1	10%	6e-08M*	0%	20µM*	5.1e-08M*
CCCS(=O)(=O)N1CCCC(C(=O)N2CCN(c3ccccn3)CC2)C1 (configuration not stated)	3%	i	1%	25µM*	i
c1ccc(-n2ncc3c(NCc4cccs4)ncnc32)cc1	?	·	-2%	?	·
CC1(C)OC[C@@H]2O[C@H](n3cnc4c(N)nc(Cl)nc43)[C@@H](OS(C)(=O)=O)[C@@H]2O1	-8%[11.4 µM]	i	0%[11.5 µM]	1%[11.4 µM]	i
COc1ccc(-c2oc3ncnc(NCCCN4CCOCC4)c3c2-c2ccc(OC)cc2)cc1	?	4.4e-08M*	-3%	25µM*	5.1e-08M*
Cc1cc(=O)oc2cc(O)c(O)cc12	·	·	-5%	16µM*	·
C=CCNc1nc2ccccc2nc1NS(=O)(=O)c1cccs1	-22%	4e-08M*	3%	-10%	5.2e-08M*
CC1(C)OC(C(O)(c2cc(F)c(F)c(F)c2)c2cc(F)c(F)c(F)c2)C(C(O)(c2cc(F)c(F)c(F)c2)c2cc(F)c(F)c(F)c2)O1 (configuration not stated)	21%[11.4 µM]	·	0%[11.5 µM]	-15%[11.4 µM]	·
CCSc1nnc(NC(=O)CCNS(=O)(=O)c2cc(Br)cnc2N)s1	11%	1.2e-08M*	0%	-16%	1.5e-08M*
CCOC(=O)CCN1C(=O)[C@H]2[C@H]3[C@H](O)[C@H](O)C/C(=N/OCC(C)C)[C@H]3CC[C@@H]2C1=O	2%[11.4 µM]	·	-2%[11.5 µM]	4%[11.4 µM]	·
COC(=O)c1ccc(C(=O)OC)c(NC(=O)c2oc(C)nc2C)c1	-17%	2.2e-08M*	1%	-2%	?
CN1CCCC[C@@H]1CCN1CCCCC1	-2%[11.4 µM]	i	0%[11.5 µM]	2%[11.4 µM]	i
CCN(CC)CCOC(=O)c1ccc(NC(=O)CCNC(=O)Cn2ccc3ccccc3c2=O)cc1	17%	?	2%	-7%	1e-08M*
CN(C)c1oc(-c2ccc(OCc3ccc(Cl)cc3)cc2)nc1C#N	32µM*	6.5e-08M*	0%	20µM*	5.2e-08M*
CCOC(=O)COc1ccc2cc(C(=O)OCC)c(=O)oc2c1	4µM*	·	1%	25µM*	·
O=C(NCc1ccc2c(c1)OCO2)c1cc(S(=O)(=O)N2CCCCC2)ccc1F	14%	i	0%	10%	i
Cc1[nH]n2c(=O)cc(C(C)C)nc2c1-c1ccccc1	?	?	0%	32µM*	?
